# Measured potencies and affinities stand elsewhere. Calls of active or inactive are those of the source.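 Rule for the calls: active = every repeat run showing a signal drop whose fitted half-maximal concentration is at most twice the top tested concentration; inconclusive = repeat runs disagree, or flat partial drop, or poor fit; inactive = the rest.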
# Assay: general mammalian cell viability loss – activator set, cherry-pick, cytotoxicity control for miR-122 modulator project, dose response (AID 720690);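 note: 0% = neutral control wells and -100% = MG132 cytotoxic control wells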
# Conditions: HEK293T viability, CellTiter-Glo luminescence, 48 h; series mostly up to 26 µM; activity change, negative = cytotoxicity: at the top concentration
row,Structure (SMILES),"activity change, negative = cytotoxicity"
1,CCCNC(=O)N1C[C@@H]2[C@H](c3ccccc31)[C@@H](CO)N2C(=O)C1CCOCC1,-10.2% (inactive)
2,Cc1ccc(C2CC(C(F)(F)F)n3nc(C(=O)NCc4ccco4)cc3N2)cc1 (centres undefined),5.97% (inactive)
3,CCN(C[C@H]1N[C@@H](CO)[C@@H]1c1ccc(C2=CCCC2)cc1)C(=O)c1cccnc1,-10.3% (inactive)
4,O=C(NC[C@H]1[C@H](c2ccccc2)[C@@H](CO)N1Cc1ccccn1)C1CC1,2.11% [at 23.5 µM] (inactive)
5,CN1C(=O)c2cc(NC(=O)c3cccs3)ccc2OC[C@H]2O[C@@H](CC(=O)N3CCCCC3)CC[C@H]21,-11% (inactive)
6,Cc1ccc(-n2ncc(C(=O)Nc3cc(Cl)ccc3C)c2C2CCNCC2)cc1C,-5.6% (inactive)
7,O=C(Nc1ccc(Cl)c(C(F)(F)F)c1)c1ccco1,-1.21% (inactive)
8,Cc1nn(C)cc1NC(=O)C[C@H]1CC[C@H]2[C@H](COc3ccc(NC(=O)c4cccc(F)c4)cc3C(=O)N2C)O1,-17.4% (inactive)
9,Cc1nc(C)c(C(=O)Nc2ccc(Oc3ccccc3)cc2)o1,-11.6% (inactive)
10,COC(=O)C[C@@H]1CC[C@@H]2[C@H](COc3ccc(NC(=O)c4cc(F)cc(F)c4)cc3C(=O)N2C)O1,-17.8% (inactive)
11,CC(C)C(=O)Nc1ccc2c(c1)C(=O)N(C)[C@@H]1CC[C@H](CC(=O)N[C@H](C)c3ccccc3)O[C@@H]1CO2,0.742% (inactive)
12,CN1C(=O)c2cc(NC(=O)c3ccc(C(F)(F)F)cc3)ccc2OC[C@H]2O[C@H](CC(=O)O)CC[C@@H]21,-8.07% (inactive)
13,C/C=C/c1ccc2c(c1)O[C@H](CN(C)C(=O)Nc1cccc(F)c1)[C@H](C)CN([C@@H](C)CO)S2(=O)=O,-11.1% (inactive)
14,CN1C(=O)c2cc(NC(=O)c3ccccc3F)ccc2OC[C@H]2O[C@H](CC(=O)NCc3ccc4c(c3)OCO4)CC[C@@H]21,-17% (inactive)
15,CN(C[C@H]1[C@H](c2ccccc2)[C@@H](CO)N1CC1CC1)C(=O)c1cccc(F)c1,-1.25% [at 23.5 µM] (inactive)
16,CN1C(=O)c2cc(NC(=O)c3cccc(F)c3)ccc2OC[C@@H]2O[C@@H](CC(=O)O)CC[C@H]21,-11.6% [at 23.5 µM] (inactive)
17,CNC(=O)C[C@@H]1CC[C@@H]2[C@H](COc3ccc(NC(=O)NC(C)C)cc3C(=O)N2C)O1,-16.3% (inactive)
18,CCCNC(=O)Nc1ccc2c(c1)C(=O)N(C)[C@@H]1CC[C@@H](CC(=O)NCC3CCCCC3)O[C@H]1CO2,-5.32% (inactive)
19,COCC(=O)NC[C@H]1[C@@H](c2ccc(C3=CCCC3)cc2)[C@H](CO)N1C(=O)C1CC1,-9.54% (inactive)
20,COc1ccc(C#Cc2ccc([C@@H]3[C@@H](CO)N4CCCCN(C(=O)Nc5ccccc5)C[C@H]34)cc2)cc1,-28% [at 12 µM] (inactive)

row,Structure (SMILES),"activity change, negative = cytotoxicity"
1,N=c1c2c(-c3ccccc3)c(-c3ccccc3)n(Cc3ccccc3)c2ncn1CCCO,-20.2% (inactive)
2,COc1ccc(CNC(=O)NCCc2c[nH]c3ccccc23)cc1,26.2% (inactive)
3,CN1C(=O)c2cc(NC(=O)Cc3ccccc3)ccc2OC[C@H]2O[C@@H](CC(=O)NCc3ccc(Cl)cc3)CC[C@@H]21,-7.94% (inactive)
4,O=C(Cn1c(=O)c2ccccc2n(CC(=O)N2CCCCC2)c1=O)N1CCCCC1,-30.5% (inactive)
5,N#Cc1cccc(NC(=O)Nc2cccs2)c1,-33.5% (inactive)
6,C[C@@H]1CN([C@H](C)CO)S(=O)(=O)c2ccc(C#CC3CC3)cc2O[C@@H]1CN(C)C(=O)c1cccc(F)c1,-31.4% (inactive)
7,C/C=C/c1ccc([C@H]2[C@@H](CO)N(C(=O)NC(C)C)[C@H]2CN(C)C(=O)CC)cc1,3.05% (inactive)
8,COCC(=O)Nc1ccc2c(c1)C(=O)N(C)[C@@H]1CC[C@@H](CC(=O)NC3CCCC3)O[C@H]1CO2,0.953% [at 23.5 µM] (inactive)
9,CNC(=O)C[C@@H]1CC[C@@H]2[C@H](COc3ccc(NC(=O)Nc4cccc(C)c4)cc3C(=O)N2C)O1,7.34% (inactive)
10,O=C(CC(F)(F)F)N1C[C@@H]2[C@H](c3ccccc31)[C@@H](CO)N2C(=O)C1CCCC1,-4.51% (inactive)
11,Cc1ccc(-c2ccc3c(c2)O[C@H](CN(C)Cc2cncnc2)[C@H](C)CN([C@@H](C)CO)S3(=O)=O)cc1,-21.3% (inactive)
12,O=C(NC[C@H]1[C@@H](c2ccccc2)[C@@H](CO)N1CC1CCCC1)c1ccncc1,-12.6% (inactive)
13,COc1cc(C(=O)Nc2ccc(S(=O)(=O)N3CCCCC3C)cc2)cc(OC)c1OC (centres undefined),41.5% (inactive)
14,CN(C)C(=O)c1ccc(NC(=O)c2cc(-n3cnnc3)ccc2Cl)cc1,0.004% (inactive)
15,CC1CCN(CCc2nc3cc(NC(=O)Nc4ccccc4)ccc3n2C)CC1,5.4% (inactive)
16,COCC(=O)Nc1ccc2c(c1)C(=O)N(C)[C@@H]1CC[C@@H](CC(=O)NCCCN(C)C)O[C@@H]1CO2,-23.2% (inactive)
17,CN1CCN(C(=O)C[C@H]2CC[C@@H]3[C@H](COc4ccc(NC(=O)c5cccs5)cc4C(=O)N3C)O2)CC1,7.14% (inactive)
18,CNC(=O)C[C@@H]1CC[C@@H]2[C@@H](COc3ccc(NC(=O)Cc4cccs4)cc3C(=O)N2C)O1,11.6% (inactive)
19,CCC(=O)N1[C@H](CO)[C@H](c2ccccc2)[C@@H]1CN(C(C)C)S(C)(=O)=O,-13.7% (inactive)

# From PubChem BioAssay AID720690 (Broad Institute, 2013)
